Assay results taken from PubChem BioAssay.
A number with no mark means an inactive call. The rule behind the calls is not given here.

System: Aerobactin synthetase IucA (Klebsiella pneumoniae hvKP1)
Experiment: IucA enzyme inhibition, primary screen, biochemical, Spectrum library (AID 1346200);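 note: 100% = wells without compound and 0% = wells lacking enzyme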
Conditions: malachite green pyrophosphate, A620, at 8 µM, hits give low values

Compound | activity remaining [%]
CC(CCC(=O)O)[C@H]1CCC2C3C[C@H](O)[C@@H]4C[C@H](O)CC[C@]4(C)C3CC[C@@]21C (stereo partly drawn) | 104
CCCc1cc(=O)[nH]c(=S)[nH]1 | 120
NCC[C@@H](O)C(=O)N[C@@H]1C[C@H](N)[C@@H](O[C@H]2O[C@H](CN)[C@@H](O)[C@H](O)[C@H]2O)[C@H](O)[C@H]1O[C@H]1O[C@H](CO)[C@@H](O)[C@H](N)C1O (stereo partly drawn) | 113
CCC(C)(C)C(=O)O[C@H]1C[C@@H](C)C=C2C=C[C@H](C)[C@H](CC[C@@H]3C[C@@H](O)CC(=O)O3)[C@H]21 | 106
CC(Cc1ccc(O)c(O)c1)(NN)C(=O)O (stereo not drawn) | 111
CCOc1ccc(C(=O)c2ccc(O)c(O)c2O)cc1 | 110
O=C(/C=C/c1ccccc1)c1ccc(O[C@@H]2O[C@H](CO)[C@@H](O)[C@H](O)[C@H]2O)cc1O | 116
CC1(C)S[C@@H]2[C@H](NC(=O)[C@H](N)c3ccccc3)C(=O)N2[C@H]1C(=O)O | 101
COc1ccc(C(=O)O)c(O)c1OC | 93.8
CC(=O)OCC(=O)[C@@]12OC(C)(C)O[C@@H]1CC1C3C[C@H](F)C4=CC(=O)C=C[C@]4(C)[C@@]3(F)[C@@H](O)C[C@@]12C (stereo partly drawn) | 100
CC(=O)Nc1ccc(S(=O)(=O)c2ccc(NC(C)=O)cc2)cc1 | 110
O=C(NC1CCCCC1)NC1CCCCC1 | 71.2
Cc1ccc2c(Cl)cc(Cl)c(O)c2n1 | 85.6
